# Assay results as given in the supplement of paper PMC8253809.
# “And” between values parts separate entries of the source, which are not always exact repeats. Equal values may be shown once.
# Experiments:
# Experiment in all cases: growth inhibition (% activity, log2 RLU normalised to DMSO / staurosporine); higher = more growth inhibition
# Conditions in all cases: 33 µM
# DIPGX29 = tested on: DIPGX29 (H3.3 K27M diffuse intrinsic pontine glioma line)
# Procedure, shortened: (§1)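 The growth-inhibition value is the median over replicates. pHGG cell lines and H9-derived neural stem cells on Geltrex-coated 384-well plates received approved drugs by pin tool at a single final concentration of about 33 μM, in triplicate, for 7 days at 37 °C, 5% CO2. CellTiter-Glo luminescence was log2-transformed and normalised per plate to % activity between solvent and positive control wells.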
# DIPGX37 = tested on: DIPGX37 (H3.3 K27M diffuse intrinsic pontine glioma line)
# Procedure, shortened: as §1
# DIPGX7 = tested on: DIPGX7 (H3.3 K27M diffuse intrinsic pontine glioma line)
# Procedure, shortened: as §1
# DIPGX9 = tested on: DIPGX9 (diffuse intrinsic pontine glioma line)
# Procedure, shortened: as §1
# HGGX39 = tested on: HGGX39 (paediatric high-grade glioma line)
# Procedure, shortened: as §1
# HGGX6 = tested on: HGGX6 (H3.3 G34R paediatric high-grade glioma line)
# Procedure, shortened: as §1
# HNSC = tested on: HNSC
# Procedure, shortened: as §1
# SUDIPGIV = tested on: SUDIPGIV (diffuse intrinsic pontine glioma line)
# Procedure, shortened: as §1
# SUDIPGVI = tested on: SUDIPGVI (diffuse intrinsic pontine glioma line)
# Procedure, shortened: as §1
# SUDIPGXIII = tested on: SUDIPGXIII (diffuse intrinsic pontine glioma line)
# Procedure, shortened: as §1
Structure (SMILES),growth inhibition (DIPGX29),growth inhibition (DIPGX37),growth inhibition (DIPGX7),growth inhibition (DIPGX9),growth inhibition (HGGX39),growth inhibition (HGGX6),growth inhibition (HNSC),growth inhibition (SUDIPGIV),growth inhibition (SUDIPGVI),growth inhibition (SUDIPGXIII)
CCC(COC(=O)c1cc(OC)c(OC)c(OC)c1)(c1ccccc1)N(C)C (stereo not drawn),7.04%,-5.85%,26.9%,2.8%,7.48%,5.32%,52.1%,23.2%,-0.409%,-13.6%
O=c1[nH]c2ccccc2n1CCCN1CCC(n2c(=O)[nH]c3cc(Cl)ccc32)CC1,1.24%,-0.863%,0.225%,-0.635%,3.76%,1.12%,1.78%,-1.4%,-2.62%,-2.52%
CCC1=C[C@H]2CN3CCc4c([nH]c5ccccc45)[C@](C(=O)OC)(C2)[C@H]13,-4.07%,-1.56%,-1.78%,-1.01%,-1.76%,-3.94%,-4.27%,2.26%,-1.41%,-2.44%
CN(C)[C@@H]1C(=O)C(C(N)=O)=C(O)[C@@]2(O)C(=O)C3=C(O)c4c(O)cccc4[C@@](C)(O)[C@H]3[C@H](O)[C@@H]12,0.568% and -1.27%,1.33% and -2.42%,0.754% and -1.23%,1.93% and -1.22%,2.88% and -0.945%,1.26% and -1.1%,0.393% and 0.992%,2.12% and -1.5%,-1.25% and -0.24%,1.12% and 0.41%
COc1cc2c(cc1OC)[C@@]13CCN4CC5=CCO[C@H]6CC(=O)N2[C@H]1[C@H]6[C@H]5C[C@H]43,-3.31%,0.569%,3.92%,0.679%,5.09%,-3.27%,19.6%,0.395%,1.58%,10.4%
COc1ccc(OC)c(C(O)C(C)N)c1 (stereo not drawn),0.864%,2.94%,-0.264%,0.24%,3.05%,1.53%,1.54%,0.0544%,3.12%,-0.103%
C=C1C[C@@H]2[C@H](CC[C@]3(C)C(=O)CC[C@@H]23)[C@@]2(C)C=CC(=O)C=C12,2.35%,1.24%,3.42%,2.01%,0.458%,-1.58%,-0.552%,-2.53%,-2.19%,0.875%
CC(=O)Nc1cc([As](=O)(O)O)ccc1O,-0.747%,1.33%,-1.33%,-0.567%,0.328%,0.00658%,-0.382%,-1.04%,0.903%,1.03%
CN1[C@@H]2C[C@@H](OC(=O)[C@H](CO)c3ccccc3)C[C@H]1[C@@H]1O[C@@H]12,-4.79%,-2%,-0.341%,-2.82%,-2.31%,-3.37%,23.8%,-3.93%,-9.6%,0.487%
Cc1cccc(Cc2c[nH]cn2)c1C,1.63%,3.84%,4.17%,3.18%,5.48%,2.59%,4.93%,6.05%,6.15%,0.33%
CC(NC(C)(C)C)C(=O)c1cccc(Cl)c1 (stereo not drawn),-0.525%,-0.598%,-1.27%,0.229%,1.55%,0.445%,-1.56%,0.0304%,-0.145%,0.264%
CCOC(=O)c1cncn1[C@H](C)c1ccccc1,1.12%,2.21%,2.54%,2.62%,1.86%,2.36%,3.19%,-0.15%,2.48%,0.0732%
C[C@@H]1O[C@@H](O[C@H]2C[C@@H](O)[C@]3(CO)[C@H]4[C@H](O)C[C@]5(C)[C@@H](C6=CC(=O)OC6)CC[C@]5(O)[C@@H]4CC[C@]3(O)C2)[C@H](O)[C@H](O)[C@H]1O,41.5%,21.1%,60.7%,26.1%,54.5%,51.4%,59.4%,60.1%,37.7%,45.3%
Cc1cc(O)ccc1Cl,-0.668%,0.714%,0.716%,-0.222%,0.78%,0.216%,-2.46%,-0.746%,0.283%,0.848%
CC[C@@H](C(N)=O)N1CCCC1=O,1.34%,-1.57%,0.427%,-0.877%,-1.17%,-3.23%,-0.905%,-1.25%,-0.784%,0.999%
CC(O)(CS(=O)(=O)c1ccc(F)cc1)C(=O)Nc1ccc(C#N)c(C(F)(F)F)c1 (stereo not drawn),0.345%,-1.44%,1.23%,0.462%,1.55%,0.395%,-0.177%,-0.994%,2.38%,1.16%
OC(c1ccccc1)(c1ccccc1)C1CCNCC1,0.581%,-0.7%,-0.982%,-0.0248%,-0.475%,0.616%,-1.42%,-1.01%,0.144%,1.52%
COc1ccc(C(CN(C)C)C2(O)CCCCC2)cc1 (stereo not drawn),1.29%,1.34%,1.7%,0.288%,0.682%,-0.233%,1.61%,0.0945%,-1.13%,-0.0836%
C=C(C)[C@@H]1[C@H]2OC(=O)[C@@H]1[C@]1(O)C[C@H]3O[C@]34C(=O)O[C@H]2[C@]14C,-0.435%,1.09%,-0.608%,0.386%,1.14%,0.986%,-1.08%,-0.711%,2.74%,0.384%
CCN(C)C(=O)Oc1cccc([C@H](C)N(C)C)c1,-0.955%,-0.495%,1.09%,0.618%,1.41%,0.109%,4.36%,-1.75%,-2.42%,-0.000881%

Structure (SMILES),growth inhibition (DIPGX29),growth inhibition (DIPGX37),growth inhibition (DIPGX7),growth inhibition (DIPGX9),growth inhibition (HGGX39),growth inhibition (HGGX6),growth inhibition (HNSC),growth inhibition (SUDIPGIV),growth inhibition (SUDIPGVI),growth inhibition (SUDIPGXIII)
Cc1cccc(C)c1NC(=O)CN1CCCC1=O,-3.64%,-1.99%,-0.96%,-1.24%,-0.565%,-3.14%,6.05%,-2.89%,-1.55%,-1.38%
NCCc1c[nH]c2ccc(O)cc12,-2.73%,0.315%,-2.87%,-2.24%,-2.22%,-1.35%,-4.26%,0.704%,-3.47%,0.646%
CN1C2CC(O)CC1C1OC12 (stereo not drawn),-2.42%,-0.452%,-1.33%,0.803%,-1.67%,-0.472%,-2.89%,-1.37%,-0.226%,–
C#C[C@]1(O)C=C[C@H]2[C@@H]3CCC4=CC(=O)CC[C@@H]4[C@H]3CC[C@@]21CC,1.62%,0.668%,0.599%,1.55%,1.48%,3.32%,0.901%,0.673%,1.89%,0.6%
CN1C(=O)COc2c(C(=O)NC3CN4CCC3CC4)cc(Cl)cc21 (stereo not drawn),2.11%,3.22%,1.36%,3.07%,2.32%,3.19%,0.849%,-0.021%,3.53%,1.12%
CC(=O)O[C@H]1C[C@@H]2CC[C@@H]3[C@H](CC[C@@]4(C)[C@H]3C[C@H]([N+]3(C)CCCCC3)[C@@H]4OC(C)=O)[C@@]2(C)C[C@@H]1[N+]1(C)CCCCC1,-1.09%,0.743%,-0.188%,0.99%,-0.431%,1.2%,-0.41%,-0.385%,0.196%,–
C[N+]1(C)CCCC(OC(=O)C(O)(c2ccccc2)c2ccccc2)C1 (stereo not drawn),-0.577%,0.259%,-0.262%,0.527%,-0.329%,-1.01%,20.4%,-0.578%,-2.44%,-1.44%
O=C1CC[C@@]2(O)[C@H]3Cc4ccc(O)c5c4[C@@]2(CCN3CC2CC2)[C@H]1O5,1.67%,1.95%,2.36%,2.58%,3.26%,2.55%,3.56%,1.52%,3.67%,-0.861%
O=P1(N(CCCl)CCCl)NCCCO1 (stereo not drawn),-1.28%,-0.973%,-2.34%,-0.609%,-1.32%,-0.517%,-1.67%,-2.17%,-1.97%,-0.0596%
O=S(=O)(F)Cc1ccccc1,0.493%,-0.634%,-0.837%,-0.877%,-0.194%,-1.52%,-0.438%,-0.0165%,1.21%,0.305%
COC(=O)C1=CCCN(C)C1,2.02%,4.11%,0.892%,1.35%,1.54%,1.61%,1.06%,0.353%,3.57%,1.1%
CN(C)C(=O)Oc1cccc([N+](C)(C)C)c1,-3.32%,0.574%,-0.239%,-1.38%,-0.512%,-1.84%,-0.376%,-1.46%,-1.83%,1.72%
C[C@]12CCC(=O)C=C1C=C[C@@H]1[C@@H]2CC[C@@]2(C)[C@H]1CC[C@@]2(O)CCC(=O)O,0.155%,-0.641%,2.17%,1.05%,0.878%,-0.966%,37.3%,-0.186%,-0.451%,-0.386%
CCCCCCCCCCCCCCCC[n+]1ccccc1,59.1%,58.4%,62.7%,52.2%,59.6%,35.8%,76.6%,55.8%,62.8%,72.8%
Cc1c(N)nc(C(CC(N)=O)NCC(N)C(N)=O)nc1C(=O)NC(C(=O)NC(C)C(O)C(C)C(=O)NC(C(=O)NCCc1nc(-c2nc(C(=O)NCCC[S+](C)C)cs2)cs1)C(C)O)C(O[C@@H]1O[C@@H](CO)[C@@H](O)[C@H](O)[C@@H]1O[C@H]1O[C@H](CO)[C@@H](O)[C@H](OC(N)=O)[C@@H]1O)c1cnc[nH]1 (stereo partly drawn),3.71%,5.42%,1.63%,17.8%,8.29%,4.24%,56.5%,32.5%,1.68%,4.14%
COc1ccc(C(=O)N2CCCC2=O)cc1,0.75%,0.424%,2.24%,0.251%,-0.804%,-0.258%,0.808%,-2.06%,-5.15%,-1.15%
C[C@]12CC[C@H](O)CC1=CC[C@@H]1[C@@H]2CC[C@]2(C)C(=O)CC[C@@H]12,2.61%,1.45%,2.22%,1.17%,3.44%,4%,3.63%,2.37%,3.47%,1.67%
Nc1nc(N)nc(NC2CC2)n1,0.786%,3.68%,1.03%,0.525%,0.614%,-0.225%,1.21%,1.07%,2.19%,0.454%
CCC1(C)CC(=O)NC(=O)C1,-3.05%,-2.24%,4.09%,-2.78%,-4.36%,-4.73%,7%,-2.82%,-6.09%,-0.846%
